Measurements reported in PubChem BioAssay (EPA / NIEHS).
Activity calls are given as the source filed them. The calls were made as follows: active = hit-call score of the fitted dose curve at least 0.9, where 1 is the maximum; inactive = score below 0.9.

What follows are molecules tested on ABC Transporter (ABCB1), ABCB1 (gene 5243) (assay: LTEA_HepaRG_ABCB1: Life Technologies and Expression Analysis (LTEA) Assay for ABC Transporter (ABCB1) using HepaRG (AID 2283460)). Settings: mRNA level, 48 h; actives raise or lower the signal.
Experimental: LTEA_HepaRG is a cell based, multiplexed-readout assay that uses HepaRG, a human liver cell line, with measurements taken at 48 hours after chemical dosing on a 96-well plate.LTEA_HepaRG_ABCB1 is one of 102 assay component(s) measured in the LTEA HepaRG cell culture assay. It is a marker of Steatosis/NR mediated transport.Data from the assay component LTEA_HepaRG_ABCB1 was analyzed into 1 endpoint. This assay endpoint, LTEA_HepaRG_ABCB1, was analyzed with bidirectional fitting relative to DMSO as the negative control and baseline of activity. Using a type of inducible reporter, measures of mRNA induction for gain or loss-of-signal activity can be used to understand regulation of transcription factor activity. To generalize the intended target to other relatable targets, this assay endpoint is annotated to the transporter intended target family, where the subfamily is ABC transporter.
A total of 1060 chemcials from the ToxCast library were tested in eight-point concentration-response experiments. Cell culture and cytotoxicity assays were conducted at Thermo Fisher Scientific's Custom Services facility (Madison, WI). A single lot of human HepaRG cells (Thermo Fisher Scientific, Frederick, MD) was used for the cell culture experiments. 96-well format collagen type I coated plates of human HepaRG cells were prepared using established methods. Briefly, cryopreserved HepaRG cells were thawed, plated at a density of approximately 100,000 cells/well in HepaRG Thaw, Plate, and General Purpose media (HPRG770, Thermo Fisher Scientific), and incubated for 48 hours. 0.5% DMSO was selected as vehicle control to balance the requisite need of DMSO in HepaRG cultures to maintain differentiation (for example, baseline metabolism, proportions of hepatocytes vs. cholangiocytes), while enabling further hepatic receptor pathway activation (for example, PXR and CAR) in response to chemical exposure. 48 hours after plating, the culture medium was replaced with HepaRG Serum-Free Incudtion Media. Cells were exposed to each test chemical in duplicate and maintained in CO2 incubators for another 48 hours. Chemical plates were thawed to room temperature and 200x concentrations of treatment groups were prepared. 8-point conentration-reponse curves were made with the highest exposure at 100 uM, followed by half-log dilutions, all in 0.5% DMSO. Each test plate contained variouse controls, induction positive controls (1mM phenobarbital), cytotoxicity positive controls ([…] aflatoxin B1), vehicle controls (0.5% DMSO), and total lysis controls (0.5% DMSO). Cell morphology images were taken using an Essen IncuCyte FLR automated microscope, with six 96-well plates imaged in about 24 minutes. Images were captured and exported and JPEG files. Spent culture media was transfered to black-well plates for the LDH assay, and remaining media was sorted at -80 C for later use. Cells were treated with RLT buffer and frozen until shipped for gene expression analysis. Total RNA was isolated from the cell suspension in 75 uL of Buffer RLT (Qiagen, Germantown, MD 20874) by Quintiles/Expression Analysis (Durham, NC) using a custom isolation procedure. Total RNA from each plate well was transferred to a preamplification plate. Fluidigm's 96.96 Dynamic ArrayTM (Fluidigm, Amsterdam, the Netherlands) technology was used for gene expression analyses by quantitative reverse transcription polymerase chain reaction (qRT-PCR, performed by Quintiles/Expression Analysis, Durham, NC)89. Standard TaqManTM Assays (Applied Biosystems/ThermoFisher Scientific, Foster City, CA) were used to assess the expression of 93 genes selected based on their selectivity and sensitivity to important hepatic receptors known to be modulated by environmental chemicals; importance in human hepatocyte functionality; and hepatotoxicity. […]
In the case of `O=C(NC(=O)c1c(F)cccc1F)Nc1cc(Cl)c(OC(F)(F)C(F)F)c(Cl)c1`, the outcome is reported as “inactive”. With `Clc1ccc(C(c2ccccc2Cl)C(Cl)(Cl)Cl)cc1` (stereo not given) the AC50 was 16.9 µM (active). `O=C(N[C@H]1CN2CCC1CC2)c1cc2ccoc2cn1` was tested, and the outcome was “inactive”. `Nn1cnnc1` was tested, and the outcome was “inactive”. In the case of `COc1ccc(O)c(C(C)(C)C)c1`, the outcome is reported as “inactive”. With `CCOC(=O)C(O)(c1ccc(Cl)cc1)c1ccc(Cl)cc1` the AC50 was 73 µM (active). `O=C(O)C(F)(F)C(F)(F)C(F)(F)C(F)(F)C(F)(F)C(F)(F)C(F)(F)C(F)(F)C(F)(F)F` was tested, and the AC50 was 85.1 µM (active). In the case of `CCOCCOC(C)=O`, the outcome is reported as “inactive”. For `N#Cc1ccc(N(CC(N)=O)CC(F)(F)F)cc1C(F)(F)F`, the AC50 was 9.92 µM (active). With `Cc1ccc(O)c(C)c1` the outcome was “inactive”. `Cc1ccccc1[N+](=O)[O-]` was tested, and the outcome was “inactive”. For `CCCCCCCCCc1ccc(O)cc1`, the outcome was “inactive”. In the case of `CCC(=O)O[C@H]1CC[C@H]2[C@@H]3CCC4=CC(=O)CC[C@]4(C)[C@H]3CC[C@]12C`, the outcome is reported as “inactive”. `C[C@]12CCC(=O)C=C1CC[C@@H]1[C@@H]2CC[C@]2(C)C(=O)CC[C@@H]12` was tested, and the AC50 was 17.1 µM (active). `O=NN(c1ccccc1)c1ccccc1` was tested, and the outcome was “inactive”. With `Cc1cccc(C)c1N` the outcome was “inactive”. `CC1=C2C[C@H]3[C@@H](CC=C4C[C@@H](O)CC[C@@]43C)[C@@H]2CC[C@]12O[C@@H]1C[C@H](C)CN[C@H]1[C@H]2C` was tested, and the outcome was “inactive”. For `C[C@]12CCC(=O)C=C1CC[C@@H]1[C@@H]2CC[C@@]2(C)[C@H]1CC[C@]2(C)O`, the AC50 was 5.73 µM (active). With `Oc1ccc(C(c2ccc(O)cc2)(C(F)(F)F)C(F)(F)F)cc1` the outcome was “inactive”. In the case of `Cc1cccc([N+](=O)[O-])c1`, the outcome is reported as “inactive”. For `CC(C)C(=O)OCC(C)(C)C(OC(=O)C(C)C)C(C)C` (stereo not given), the outcome was “inactive”. In the case of `CCCCCCOC(=O)c1ccccc1C(=O)OCCCCCC`, the outcome is reported as “inactive”. With `Cc1ccccc1O` the outcome was “inactive”. For `C=CC(N)=O`, the outcome was “inactive”. With `CC(C)(c1ccccc1)c1ccc(O)cc1` the outcome was “inactive”. `CCC(C)(CC)c1cc(NC(=O)c2c(OC)cccc2OC)on1` was tested, and the AC50 was 1.15 µM (active). With `Oc1c(Cl)c(Cl)c(Cl)c(Cl)c1Cl` the AC50 was 2.1 µM (active). With `ClC1=C(Cl)[C@]2(Cl)[C@@H]3[C@@H](Cl)[C@H]4O[C@H]4[C@@H]3C1(Cl)C2(Cl)Cl` the AC50 was 6.62 µM (active). With `c1ccc(-c2ccccc2)cc1` the outcome was “inactive”. For `CCC(C)c1cc([N+](=O)[O-])cc([N+](=O)[O-])c1O` (stereo not given), the AC50 was 1.39 µM (active). With `c1cc2ccc3cccc4ccc(c1)c2c34` the outcome was “inactive”. With `CO/C=C(/C(=O)OC)c1ccccc1COc1cccc(C(F)(F)F)n1` the outcome was “inactive”. In the case of `C1CC2OC2CC1C1CO1` (stereo not given), the outcome is reported as “inactive”. `O=C(NC(=O)c1cc(F)c(F)cc1Cl)Nc1cc(F)ccc1N1CCC(C(=O)O)CC1` was tested, and the AC50 was 21 µM (active). With `CCSC(=O)N(CC)C1CCCCC1` the outcome was “inactive”. `CCCN(CCC)N=O` was tested, and the outcome was “inactive”. `ClC1=C(Cl)[C@]2(Cl)[C@@H]3[C@H]4C[C@H]([C@@H]5O[C@H]45)[C@@H]3[C@@]1(Cl)C2(Cl)Cl` was tested, and the outcome was “inactive”. For `C=CC(=O)NCNC(=O)C=C`, the outcome was “inactive”. For `O=S(=O)(O)C(F)(F)C(F)(F)C(F)(F)C(F)(F)C(F)(F)C(F)(F)F`, the outcome was “inactive”. `CC(C)(O)C(=O)Nc1ccc([N+](=O)[O-])c(C(F)(F)F)c1` was tested, and the outcome was “inactive”.
